This is a sample that favours compounds with a hit; in the whole collection about 7.5% have one here.
FLuc counter: counter-screen for miR-21 project: firefly luciferase inhibitors or activators. purified FLuc, Km substrates, luminescence inhibition. Potency, µM (titrated, usually from 57.5 µM), most hits filed as inhibitors. hit rate 6.9% among 360,000. P08659; also: nearly all actives have a fitted effect of over 55% in size
Target sequence (P08659 whole entry, looked up): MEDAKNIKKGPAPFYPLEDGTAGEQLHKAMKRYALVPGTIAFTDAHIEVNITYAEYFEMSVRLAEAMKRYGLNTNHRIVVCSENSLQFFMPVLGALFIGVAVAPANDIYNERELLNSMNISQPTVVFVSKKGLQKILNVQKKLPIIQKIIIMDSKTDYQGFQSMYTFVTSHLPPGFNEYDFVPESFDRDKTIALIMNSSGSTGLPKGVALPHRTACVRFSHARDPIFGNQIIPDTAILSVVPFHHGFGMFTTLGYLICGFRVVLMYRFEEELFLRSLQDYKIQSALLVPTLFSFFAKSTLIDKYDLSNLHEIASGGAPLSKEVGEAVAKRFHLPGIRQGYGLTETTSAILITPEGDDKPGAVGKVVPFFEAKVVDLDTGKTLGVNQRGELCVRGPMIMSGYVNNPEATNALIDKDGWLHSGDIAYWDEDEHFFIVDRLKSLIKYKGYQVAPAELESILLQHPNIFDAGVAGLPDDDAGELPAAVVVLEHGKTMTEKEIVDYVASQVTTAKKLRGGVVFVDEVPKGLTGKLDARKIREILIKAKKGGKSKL
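Purified P. pyralis luciferase (10nM final) with 10uM D-luciferin and 10uM ATP (Km levels) in 50mM Tris acetate pH 7.5, 10mM Mg acetate, 0.01% Tween-20, 0.05% BSA; qHTS 6-point titration, ~60 µM downward; luminescence read.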
ELG1 genotox: genotoxicity induction in ELG1-luciferase HEK293T cells. Potency, µM (titrated, usually from 46 µM), hits mostly activators. HEK293T ELG1-luciferase reporter, luminescence, 16 h. hit rate 1.3% among 330,000; also: nearly all actives have a fitted effect of over 60% in size
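Quantitative HTS format in 1536-well plates. HEK293T ELG1-luciferase reporter cells receive test compound and are incubated 16 hr at 37 °C, 5% CO2; ONE-Glo added, 30 min room temperature, then luminescence read.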
SMN2 splice up: SMN2 splice variant enhancement; HEK293 SMN2-luciferase splicing reporter, luminescence, 30-36 h; Potency, µM (top dose mostly 46.1 µM), usual class: activators; hit rate 2.8% among 210,000; AID 1458; also: nearly all actives have a fitted effect of over 55% in size
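qHTS luciferase splicing reporter: luminescence rises when SMN2 exon 7 is included in transfected HEK293 cells. Compound exposure lasted 30-36 h at 37C, with 4.5 mM final sodium butyrate as control, followed by a ONE-Glo read.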
KinaseGlo FLuc: blocks Kinase-Glo luciferase, a counter-screen artifact; Potency, µM (highest dose often 38.3 µM), hits mostly inhibitors; AID 1379; hit rate 0.28% among 200,000; Kinase-Glo luciferase, ATP luminescence, 8 min; Q27757; also: nearly all actives have a fitted effect of over 60% in size
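Light output from Kinase-Glo luciferase with luciferin and 10 uM ATP in 50 mM imidazole pH 7.2, KCl, MgCl2, Tween 20, BSA; compound pin-delivered, 8-min ambient incubation, then luminescence read.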
NPC1 promoter act: NPC1 promoter activation. Huh7 NPC1 promoter luciferase reporter, 24 h. Potency, µM (highest dose often 9.22 µM), actives largely listed as activators. hit rate 2.4% among 320,000. AID 485313; also: nearly all actives have a fitted effect of over 60% in size
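Huh7 cells stably carrying NPC1 promoter–luciferase, plated in Opti-MEM with 10% FBS for 2 h, were exposed to compound in DMSO for 24 h at 37 °C; luciferase reagent was added for 10 min and luminescence read.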
Rab9 prom act: Rab9 promoter activation; Huh7 Rab9 promoter-luciferase reporter, luminescence, 24 h; Potency, µM (highest dose often 9.22 µM), actives largely listed as activators; hit rate 2.8% among 320,000; also: nearly all actives have a fitted effect of over 60% in size
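Luminescence read-out: Huh7 cells stably expressing Rab9-luciferase, treated 24 h with compound at 37 °C, then lysed with luciferase reagent for 10 min at ambient before reading.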
Large screens that a line does not name were inactive. Calls follow the shape of the dose curve; as a rule, active = well fitted curve in the direction sought with a large enough effect; inconclusive = small, poorly fitted or top-dose-only effect, or another doubt; inactive = no such curve, though single readings can be large; an effect the other way counts as inactive or inconclusive.

COc1cc2c(cc1OC)CN(c1ccc([N+](=O)[O-])cc1Cl)CC2	none
O=C(NC(=S)Nc1ccc(N2CCCCC2)cc1)c1ccc2c(c1)OCCO2	FLuc counter inconclusive, ELG1 genotox inconclusive
O=C(O)COc1ccccc1/C=N/NC(=O)c1ccc(F)cc1	FLuc counter 9.5µM
O=C1C(C=NCc2cccnc2)=C(O)c2ccccc21	FLuc counter 1.9µM, ELG1 genotox 2.1µM, Rab9 prom act inconclusive (no result: SMN2 splice up, KinaseGlo FLuc)
O=C(Nc1ccc(NC(=O)c2ccc3c(c2)OCCO3)cc1)c1ccccc1	ELG1 genotox inconclusive (no result: SMN2 splice up, KinaseGlo FLuc)
COc1ccccc1NC(=O)COC(=O)/C=C/c1ccc2c(c1)OCO2	FLuc counter 11µM, ELG1 genotox inconclusive
Fc1ccc(CNc2ccccn2)cc1	none (no result: SMN2 splice up, KinaseGlo FLuc)
Cc1ccc(O)c(-c2cc(-c3ccccc3C)[nH]n2)c1	FLuc counter inconclusive
CC(C)c1ccccc1NC(=S)NCc1ccncc1	none
CN(C)c1ccc(CC(=O)c2nc3ccccc3s2)cc1	FLuc counter 8.5µM, ELG1 genotox inconclusive, NPC1 promoter act inconclusive, Rab9 prom act 2.5µM
CSc1nc2sc3c(c2c(=O)n1C)CCC(C)C3 (stereo not drawn)	FLuc counter 13µM
Cn1c(=NC(=O)c2ccco2)sc2ccccc21	FLuc counter 2.7µM, ELG1 genotox 4.1µM, SMN2 splice up 4.5µM, KinaseGlo FLuc inconclusive, NPC1 promoter act inconclusive, Rab9 prom act inconclusive
CC(C)c1ccc(S(=O)(=O)/N=C2\C=C(NS(=O)(=O)c3ccccc3)C(=O)c3ccccc32)cc1	FLuc counter 19µM (no result: SMN2 splice up, KinaseGlo FLuc)
Cc1cc(=O)[nH]c(N/N=C/c2c(F)c(F)c(F)c(F)c2F)n1	none (no result: SMN2 splice up, KinaseGlo FLuc)
COc1cccc(N2CCN(C(=O)c3ccc(NC(=O)c4nsc5ccccc45)cc3)CC2)c1	FLuc counter 1.2µM (no result: ELG1 genotox, SMN2 splice up, KinaseGlo FLuc, NPC1 promoter act, Rab9 prom act)
CCOc1cc(C(=O)NCCc2csc3nc(-c4ccccc4F)nn23)cc(OCC)c1OCC	none (no result: ELG1 genotox, SMN2 splice up, KinaseGlo FLuc, NPC1 promoter act, Rab9 prom act)
CN(C)S(=O)(=O)Nc1cccc(-c2cn3c(n2)SCC3)c1	none (no result: SMN2 splice up, KinaseGlo FLuc)
Cc1ccc(C(=O)NCCc2ccc(F)cc2)s1	FLuc counter 9.5µM, ELG1 genotox inconclusive, SMN2 splice up 4.5µM, NPC1 promoter act 1.4µM, Rab9 prom act 2.8µM
CCCCNC(=O)C1CCN(Cc2ccc(OCc3ccccc3)cc2)CC1	FLuc counter 19µM, ELG1 genotox inconclusive, SMN2 splice up inconclusive, NPC1 promoter act inconclusive, Rab9 prom act inconclusive
Cc1ccc(NC(=O)Nc2ccc3c(c2)nc(C)n3C)cc1C	FLuc counter 2.7µM, ELG1 genotox inconclusive, NPC1 promoter act 1.3µM, Rab9 prom act 0.63µM (no result: SMN2 splice up)
O=C(NCCCO)c1nc2ccccc2s1	none
O=C(Nc1nc(-c2cccs2)c(C(=O)C(F)(F)F)s1)c1ccco1	FLuc counter inconclusive
Cc1oc2ncn(C)c(=O)c2c1C(=O)NCCCN1CCCC(C)C1 (stereo not drawn)	none (no result: ELG1 genotox, SMN2 splice up, KinaseGlo FLuc, NPC1 promoter act, Rab9 prom act)
Cn1cccc1C(=O)OCC(=O)NCCCc1ccccc1	none (no result: FLuc counter, SMN2 splice up, KinaseGlo FLuc, NPC1 promoter act, Rab9 prom act)
COc1ccc(Nc2oc(-c3ccc(Cl)cc3)nc2C#N)cc1	FLuc counter 2.69µM, ELG1 genotox inconclusive, SMN2 splice up 14.1µM, NPC1 promoter act inconclusive, Rab9 prom act inconclusive
CCC(C(=O)NCc1cc(OC)ccc1OC)n1nc(C)c2sc3ccccc3c2c1=O (stereo not drawn)	none (no result: ELG1 genotox, KinaseGlo FLuc, NPC1 promoter act, Rab9 prom act)
O=C(NC1CC(=O)N(c2ccc(F)cc2)C1)c1ccc(S(=O)(=O)N2CCCCC2)cc1 (stereo not drawn)	none (no result: ELG1 genotox, SMN2 splice up, KinaseGlo FLuc, NPC1 promoter act, Rab9 prom act)
Cc1ccccc1/C=N/NC(=O)c1sccc1C	FLuc counter 1.51µM, ELG1 genotox 18.4µM, SMN2 splice up 10µM, KinaseGlo FLuc 12.6µM, NPC1 promoter act inconclusive, Rab9 prom act 2.24µM
CN(C)S(=O)(=O)c1cccc(C(=O)Nc2ccc(N3CCOCC3)cc2)c1	FLuc counter inconclusive (no result: SMN2 splice up, KinaseGlo FLuc)
C(=C\c1ccncc1)/c1ccncc1	none (no result: SMN2 splice up, KinaseGlo FLuc)
O=C(NC(=S)Nc1ccc2oc(=O)ccc2c1)c1ccccc1F	none (no result: SMN2 splice up, KinaseGlo FLuc)
COc1ccc(NC(=O)COC(=O)[C@@H](NC(=O)c2c(F)cccc2F)C(C)C)cc1	none
CCc1c(O)nc(SCC(=O)N2CCc3cc(OC)c(OC)cc3[C@@H]2C)[nH]c1=O	none (no result: SMN2 splice up, KinaseGlo FLuc)
